The supplement of paper PMC10849652
Of roughly 8,800 targets only a part is listed; those with a hit were picked by preference. About 0.5% of all pairs of compound and target were hits. Values without a mark were called inactive.

Key:
Experiment in all cases: log2 fold change, soluble protein after heating vs DMSO (PISA); higher = thermal stabilisation; K562 lysate, 10 uM; active = over 0.2 and 3.5 SD of the protein, either way, in both replicates (recomputed)
lapatinib = compound: CS(=O)(=O)CCNCc1ccc(-c2ccc3ncnc(Nc4ccc(OCc5cccc(F)c5)c(Cl)c4)c3c2)o1 [lapatinib]
Summary of the method: (§1)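 A 30 min treatment with 10 μM compound was applied to crude K562 extract at 1 mg/mL protein in PBS pH 7.4 with 1 mM MgCl2. Heating for 3 min spanned 48°C-58°C, after which aliquots were pooled, adjusted to 0.5% NP-40 at 4°C and spun at 21,000xg for 90 min. TMTpro 16plex LC-MS/MS of the supernatant, with channel sums equalised, gave values recorded as log-two fold change in thermal stability against solvent controls, from duplicates.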

pictilisib = compound: CS(=O)(=O)N1CCN(Cc2cc3nc(-c4cccc5[nH]ncc45)nc(N4CCOCC4)c3s2)CC1 [pictilisib]
Summary of the method: as §1

crizotinib = compound: C[C@@H](Oc1cc(-c2cnn(C3CCNCC3)c2)cnc1N)c1c(Cl)ccc(F)c1Cl [crizotinib]
Summary of the method: as §1

[1] = compound: C[C@H](C1=CC=C(C=C1)C(=O)NC2=C3C=CNC3=NC=C2)N
Summary of the method: as §1

duvelisib = compound: C[C@H](Nc1ncnc2nc[nH]c12)c1cc2cccc(Cl)c2c(=O)n1-c1ccccc1 [duvelisib]
Summary of the method: as §1

gandotinib = compound: Cc1cc(Nc2cc(CN3CCOCC3)c3nc(C)c(Cc4ccc(Cl)cc4F)n3n2)n[nH]1 [gandotinib]
Summary of the method: as §1

tozasertib = compound: Cc1cc(Nc2cc(N3CCN(C)CC3)nc(Sc3ccc(NC(=O)C4CC4)cc3)n2)n[nH]1 [tozasertib]
Summary of the method: as §1

doramapimod = compound: Cc1ccc(-n2nc(C(C)(C)C)cc2NC(=O)Nc2ccc(OCCN3CCOCC3)c3ccccc23)cc1 [doramapimod]
Summary of the method: as §1

bafetinib = compound: Cc1ccc(NC(=O)c2ccc(CN3CC[C@H](N(C)C)C3)c(C(F)(F)F)c2)cc1Nc1nccc(-c2cncnc2)n1 [bafetinib]
Summary of the method: as §1

[2] = compound: Cc1cccc(CC(=O)N2CCc3c2ccc(-c2cn(C)c4ncnc(N)c24)c3F)n1
Summary of the method: as §1

nilotinib = compound: Cc1cn(-c2cc(NC(=O)c3ccc(C)c(Nc4nccc(-c5cccnc5)n4)c3)cc(C(F)(F)F)c2)cn1 [nilotinib]
Summary of the method: as §1

[3] = compound: Cc1nc(Nc2n[nH]c3c2CN(C(=O)N[C@H](CN(C)C)c2ccccc2)C3(C)C)c2sccc2n1
Summary of the method: as §1

dasatinib = compound: Cc1nc(Nc2ncc(C(=O)Nc3c(C)cccc3Cl)s2)cc(N2CCN(CCO)CC2)n1 [dasatinib]
Summary of the method: as §1

[4] = compound: Cc1ncc(-c2ccnc(Nc3ccc(S(C)(=O)=O)cc3)n2)n1C(C)C
Summary of the method: as §1

[5] = compound: Cn1cc(-c2ccc3c(c2)CCN3C(=O)Cc2cccc(C(F)(F)F)c2)c2c(N)ncnc21
Summary of the method: as §1

quisinostat = compound: Cn1cc(CNCC2CCN(c3ncc(C(=O)NO)cn3)CC2)c2ccccc21 [quisinostat]
Summary of the method: as §1

tipifarnib = compound: Cn1cncc1[C@@](N)(c1ccc(Cl)cc1)c1ccc2c(c1)c(-c1cccc(Cl)c1)cc(=O)n2C [tipifarnib]
Summary of the method: as §1

[6] = compound: NC(=O)Nc1cc(-c2cccc(F)c2)sc1C(=O)N[C@H]1CCCNC1
Summary of the method: as §1

[7] = compound: NC(=O)c1cnc(N[C@@H]2CCCC[C@@H]2N)nc1Nc1cccc(-n2nccn2)c1
Summary of the method: as §1

[8] = compound: NC1(c2ccc(-c3nc4ccn5c(=O)[nH]nc5c4cc3-c3ccccc3)cc2)CCC1
Summary of the method: as §1

Sequence of UniProt P27144 (P27144 whole entry, looked up): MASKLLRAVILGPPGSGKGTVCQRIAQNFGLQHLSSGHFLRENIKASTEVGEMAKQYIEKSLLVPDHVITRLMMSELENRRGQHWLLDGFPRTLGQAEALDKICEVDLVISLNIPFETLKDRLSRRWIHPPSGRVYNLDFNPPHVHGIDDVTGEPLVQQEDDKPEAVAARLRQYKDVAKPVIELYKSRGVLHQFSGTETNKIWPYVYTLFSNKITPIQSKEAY
Sequence of UniProt Q6NXT1 (Q6NXT1 whole entry, looked up): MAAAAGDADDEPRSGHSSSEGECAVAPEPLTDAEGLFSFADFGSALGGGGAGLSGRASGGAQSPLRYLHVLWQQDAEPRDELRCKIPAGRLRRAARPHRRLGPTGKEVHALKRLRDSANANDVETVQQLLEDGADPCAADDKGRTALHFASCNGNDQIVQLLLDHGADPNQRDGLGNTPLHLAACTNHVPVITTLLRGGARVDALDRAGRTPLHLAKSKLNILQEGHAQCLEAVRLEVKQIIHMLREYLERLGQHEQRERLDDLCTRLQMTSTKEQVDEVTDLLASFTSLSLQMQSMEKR
Sequence of UniProt Q9NQW6 (Q9NQW6 whole entry, looked up): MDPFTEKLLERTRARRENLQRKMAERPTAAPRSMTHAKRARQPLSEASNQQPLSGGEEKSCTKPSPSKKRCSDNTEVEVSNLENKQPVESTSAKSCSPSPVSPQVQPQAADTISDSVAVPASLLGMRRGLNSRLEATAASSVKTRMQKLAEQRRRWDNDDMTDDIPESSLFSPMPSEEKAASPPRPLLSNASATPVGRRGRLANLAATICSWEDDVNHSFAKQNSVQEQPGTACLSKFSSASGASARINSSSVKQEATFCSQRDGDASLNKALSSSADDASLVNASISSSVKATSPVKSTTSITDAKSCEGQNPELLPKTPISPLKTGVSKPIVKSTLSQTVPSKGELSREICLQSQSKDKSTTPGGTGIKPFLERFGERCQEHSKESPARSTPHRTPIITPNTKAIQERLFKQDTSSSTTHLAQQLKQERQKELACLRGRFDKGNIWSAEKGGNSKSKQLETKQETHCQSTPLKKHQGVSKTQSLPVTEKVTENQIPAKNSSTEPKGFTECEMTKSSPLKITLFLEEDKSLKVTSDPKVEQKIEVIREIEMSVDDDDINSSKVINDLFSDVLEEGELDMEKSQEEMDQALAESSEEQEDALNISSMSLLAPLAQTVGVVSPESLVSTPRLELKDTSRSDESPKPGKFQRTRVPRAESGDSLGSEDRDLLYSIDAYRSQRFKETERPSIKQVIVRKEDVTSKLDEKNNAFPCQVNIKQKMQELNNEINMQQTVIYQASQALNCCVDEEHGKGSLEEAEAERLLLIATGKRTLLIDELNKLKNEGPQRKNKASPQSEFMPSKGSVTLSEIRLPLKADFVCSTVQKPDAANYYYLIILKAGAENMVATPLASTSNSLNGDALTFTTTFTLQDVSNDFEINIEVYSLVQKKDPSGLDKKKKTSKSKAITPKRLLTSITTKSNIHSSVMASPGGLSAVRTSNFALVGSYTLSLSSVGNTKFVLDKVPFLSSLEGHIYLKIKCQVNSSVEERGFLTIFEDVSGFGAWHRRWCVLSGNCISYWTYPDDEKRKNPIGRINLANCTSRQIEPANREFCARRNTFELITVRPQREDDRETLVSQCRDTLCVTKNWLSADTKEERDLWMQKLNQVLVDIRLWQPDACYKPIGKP
Sequence of UniProt Q12797 (Q12797 whole entry, looked up): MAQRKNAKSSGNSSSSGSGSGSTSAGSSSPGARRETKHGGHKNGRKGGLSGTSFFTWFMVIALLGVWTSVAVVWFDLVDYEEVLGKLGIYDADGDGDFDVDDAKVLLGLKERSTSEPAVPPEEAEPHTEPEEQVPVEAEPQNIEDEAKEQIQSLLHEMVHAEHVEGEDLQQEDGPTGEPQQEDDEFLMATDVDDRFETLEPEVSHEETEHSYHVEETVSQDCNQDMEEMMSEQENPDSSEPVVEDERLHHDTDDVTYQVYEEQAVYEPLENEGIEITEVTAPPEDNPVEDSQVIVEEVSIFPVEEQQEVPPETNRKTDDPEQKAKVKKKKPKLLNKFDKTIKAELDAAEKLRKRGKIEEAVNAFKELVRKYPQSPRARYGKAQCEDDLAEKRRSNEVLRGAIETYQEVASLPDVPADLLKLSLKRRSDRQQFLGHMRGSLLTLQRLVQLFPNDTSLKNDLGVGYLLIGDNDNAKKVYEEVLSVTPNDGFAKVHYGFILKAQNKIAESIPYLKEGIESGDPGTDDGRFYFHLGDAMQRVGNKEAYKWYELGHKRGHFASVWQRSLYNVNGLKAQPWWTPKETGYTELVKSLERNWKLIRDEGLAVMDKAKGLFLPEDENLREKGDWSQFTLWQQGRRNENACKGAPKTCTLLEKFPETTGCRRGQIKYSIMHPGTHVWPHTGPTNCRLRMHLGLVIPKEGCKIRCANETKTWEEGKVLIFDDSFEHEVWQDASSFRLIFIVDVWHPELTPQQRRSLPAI
Sequence of UniProt Q9ULX6 (Q9ULX6 whole entry, looked up): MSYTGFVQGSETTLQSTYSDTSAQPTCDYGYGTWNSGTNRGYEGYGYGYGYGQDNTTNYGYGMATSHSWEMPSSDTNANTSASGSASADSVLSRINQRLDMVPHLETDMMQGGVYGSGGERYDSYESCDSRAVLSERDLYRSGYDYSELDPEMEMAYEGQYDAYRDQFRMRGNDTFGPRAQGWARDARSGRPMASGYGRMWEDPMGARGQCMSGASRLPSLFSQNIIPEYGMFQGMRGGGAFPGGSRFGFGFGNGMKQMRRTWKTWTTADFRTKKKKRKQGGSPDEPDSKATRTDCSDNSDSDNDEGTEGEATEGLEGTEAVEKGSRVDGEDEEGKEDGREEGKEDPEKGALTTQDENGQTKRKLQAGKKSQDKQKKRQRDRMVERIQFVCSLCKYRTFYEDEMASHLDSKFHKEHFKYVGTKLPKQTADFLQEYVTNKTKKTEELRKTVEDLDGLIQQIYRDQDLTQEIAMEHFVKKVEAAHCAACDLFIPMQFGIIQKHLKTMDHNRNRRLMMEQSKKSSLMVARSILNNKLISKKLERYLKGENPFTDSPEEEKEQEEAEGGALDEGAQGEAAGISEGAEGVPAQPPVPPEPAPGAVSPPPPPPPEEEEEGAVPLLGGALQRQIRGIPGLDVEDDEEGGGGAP
Sequence of UniProt Q9NXW9 (Q9NXW9 whole entry, looked up): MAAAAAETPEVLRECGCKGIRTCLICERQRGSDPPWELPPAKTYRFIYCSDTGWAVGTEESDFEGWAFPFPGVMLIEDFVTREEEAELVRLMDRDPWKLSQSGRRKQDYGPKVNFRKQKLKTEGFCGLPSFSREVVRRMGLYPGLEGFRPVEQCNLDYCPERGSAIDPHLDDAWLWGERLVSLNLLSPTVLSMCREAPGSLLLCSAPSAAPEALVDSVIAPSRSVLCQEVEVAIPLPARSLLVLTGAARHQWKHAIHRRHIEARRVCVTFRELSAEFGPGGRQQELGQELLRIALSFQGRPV
Sequence of UniProt Q9NWB6 (Q9NWB6 whole entry, looked up): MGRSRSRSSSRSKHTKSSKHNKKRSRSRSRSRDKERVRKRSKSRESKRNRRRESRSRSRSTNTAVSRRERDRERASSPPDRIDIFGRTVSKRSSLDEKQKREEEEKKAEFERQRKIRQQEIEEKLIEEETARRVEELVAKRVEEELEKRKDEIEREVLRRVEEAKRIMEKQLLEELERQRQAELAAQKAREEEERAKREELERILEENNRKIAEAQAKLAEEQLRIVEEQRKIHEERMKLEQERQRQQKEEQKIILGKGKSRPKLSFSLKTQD
Sequence of UniProt P35611 (P35611 whole entry, looked up): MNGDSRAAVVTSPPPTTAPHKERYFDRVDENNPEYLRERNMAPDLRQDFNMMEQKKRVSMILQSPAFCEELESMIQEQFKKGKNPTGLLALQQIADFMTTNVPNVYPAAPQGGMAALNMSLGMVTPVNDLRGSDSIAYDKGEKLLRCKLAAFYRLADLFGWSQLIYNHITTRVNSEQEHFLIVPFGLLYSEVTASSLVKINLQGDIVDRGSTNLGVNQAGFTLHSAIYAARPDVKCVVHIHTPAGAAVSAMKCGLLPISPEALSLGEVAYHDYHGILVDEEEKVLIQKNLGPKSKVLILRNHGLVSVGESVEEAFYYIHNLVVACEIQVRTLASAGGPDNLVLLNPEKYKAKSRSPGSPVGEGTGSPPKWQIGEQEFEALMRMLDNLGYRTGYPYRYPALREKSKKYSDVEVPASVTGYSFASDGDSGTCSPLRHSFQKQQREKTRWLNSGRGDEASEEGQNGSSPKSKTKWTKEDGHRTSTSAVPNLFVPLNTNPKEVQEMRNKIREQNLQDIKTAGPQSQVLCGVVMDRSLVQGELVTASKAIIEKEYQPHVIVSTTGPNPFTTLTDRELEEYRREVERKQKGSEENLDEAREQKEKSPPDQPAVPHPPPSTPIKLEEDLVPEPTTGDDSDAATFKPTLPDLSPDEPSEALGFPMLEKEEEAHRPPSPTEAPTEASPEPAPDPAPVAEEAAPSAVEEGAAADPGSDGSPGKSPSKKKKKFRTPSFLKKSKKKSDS
Sequence of UniProt P00352 (P00352 whole entry, looked up): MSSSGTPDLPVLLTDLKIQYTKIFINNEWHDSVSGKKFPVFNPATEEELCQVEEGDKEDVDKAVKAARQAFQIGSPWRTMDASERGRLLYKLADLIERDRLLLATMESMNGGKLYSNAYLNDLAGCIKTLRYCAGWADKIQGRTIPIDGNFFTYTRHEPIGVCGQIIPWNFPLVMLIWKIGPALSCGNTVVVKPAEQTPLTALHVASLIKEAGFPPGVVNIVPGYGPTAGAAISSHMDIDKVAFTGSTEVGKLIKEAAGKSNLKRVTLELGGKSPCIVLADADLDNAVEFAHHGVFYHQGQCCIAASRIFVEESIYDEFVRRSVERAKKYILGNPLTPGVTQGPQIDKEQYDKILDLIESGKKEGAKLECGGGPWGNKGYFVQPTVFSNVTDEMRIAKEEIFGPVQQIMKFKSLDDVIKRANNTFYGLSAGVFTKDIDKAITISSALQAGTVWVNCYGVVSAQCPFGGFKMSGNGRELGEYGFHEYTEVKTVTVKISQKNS

Target | log2 fold change (lapatinib) | log2 fold change (pictilisib) | log2 fold change (crizotinib) | log2 fold change [1] | log2 fold change (duvelisib) | log2 fold change (gandotinib) | log2 fold change (tozasertib) | log2 fold change (doramapimod) | log2 fold change (bafetinib) | log2 fold change [2] | log2 fold change (nilotinib) | log2 fold change [3] | log2 fold change (dasatinib) | log2 fold change [4] | log2 fold change [5] | log2 fold change (quisinostat) | log2 fold change (tipifarnib) | log2 fold change [6] | log2 fold change [7] | log2 fold change [8]
ANKRD54 (UniProt Q6NXT1) | 0.038 | -0.008 | 0.058 | 0.01 | 0.008 | 0.049 | -0.002 | 0.044 | -0.029 | -0.007 | 0.053 | -0.003 | -0.013 | 0.05 | -0.018 | -0.024 | 0.019 | -0.013 | 0 | 0.04
ADD1 isoform 3 (UniProt P35611) | -0.017 | 0.003 | 0.014 | -0.011 | 0.014 | -0.001 | -0.002 | 0.002 | 0.002 | -0.019 | 0.027 | -0.005 | 0.007 | -0.017 | -0.012 | -0.016 | 0.019 | 0.007 | -0.015 | 0.011
ALKBH4 (UniProt Q9NXW9) | -0.02 | 0.003 | 0.04 | -0.055 | 0.035 | -0.019 | 0.047 | -0.018 | -0.108 | -0.028 | -0.053 | -0.05 | -0.028 | -0.008 | 0.007 | -0.01 | 0.023 | 0.023 | -0.013 | 0.047
ABHD11 (UniProt Q8NFV4) | 0.024 | 0.033 | -0.019 | -0.121 | 0.028 | 0.853 (active) | 0.081 | -0.034 | 0.009 | 0.05 | -0.001 | -0.021 | -0.005 | -0.044 | 0.079 | 0.081 | 0.042 | -0.016 | 0.04 | -0.003
ABHD13 (UniProt Q7L211) | -0.059 | 0.049 | 0.197 | -0.593 (active) | 0 | 0.193 | -0.044 | -0.104 | -0.197 | 0.184 | 0.152 | -0.186 | -0.177 | -0.069 | 0.21 | 0.121 | -0.233 | -0.029 | 0.037 | 
ARGLU1 (UniProt Q9NWB6) | 0.038 | 0.013 | 0.043 | -0.062 | -0.023 | -0.119 | 0.045 | 0.019 | -0.014 | 0.013 | -0.012 | -0.007 | 0.058 | -0.018 | 0.096 | 0.022 | -0.043 | -0.133 | -0.012 | 0.016
ACADS (UniProt P16219) | -0.004 | -0.018 | -0.027 | -0.026 | -0.003 | 0.016 | -0.013 | 0.008 | 0.037 | 0.034 | 0.278 (active) | -0.04 | -0.002 | -0.025 | 0.033 | -0.009 | -0.018 | 0.032 | 0.01 | 0.017
ACIN1 isoform 5 (UniProt Q9UKV3) | 0.012 | -0.024 | 0.034 | 0.022 | -0.002 | -0.003 | 0.003 | 0.01 | -0.013 | 0.002 | 0.017 | -0.018 | -0.012 | 0.001 | 0.008 | 0.011 | 0 | -0.063 | 0.024 | 0.01
ALDH2 (UniProt P05091) | 0 | 0 | -0.02 | -0.012 | -0.03 | 0.011 | 0.023 | -0.023 | 0.017 | -0.077 | 0.028 | -0.017 | 0.014 | -0.013 | 0.001 | 0.121 | 0.039 | 0.001 | 0.016 | -0.003
ASPH (UniProt Q12797) | -0.035 | -0.012 | -0.025 | 0.048 | -0.022 | -0.04 | 0.037 | 0.008 | 0.029 | 0.005 | -0.033 | -0.025 | 0.089 | 0.011 | -0.019 | -0.02 | 0.004 | -0.005 | -0.009 | -0.013
ABCD3 (UniProt P28288) | 0.179 | -0.019 | -0.063 | 0.014 | 0.019 | 0.079 | 0.098 | -0.002 | 0.027 | -0.006 | 0.019 | 0.093 | -0.063 | -0.184 | 0.031 | 0.074 | -0.025 | 0.016 | -0.054 | 0.087
AP5B1 (UniProt Q2VPB7) | 0.095 | -0.046 | 0.069 | 0.034 | -0.012 | -0.092 | -0.028 | 0.272 | -0.056 | 0.047 | 0.001 | -0.033 | 0.065 | -0.053 | -0.072 | -0.027 | -0.087 | 0.324 (active) | -0.023 | -0.036
AK4 (UniProt P27144) | -0.003 | -0.033 | 0.028 | -0.027 | 0.014 | -0.019 | 0.052 | 0.03 | -0.024 | 0.012 | -0.006 | 0.003 | -0.04 | 0.042 | 0.04 | -0.012 | 0.001 | 0.018 | -0.023 | -0.012
ALDH1A1 (UniProt P00352) | 0.002 | -0.068 | 0.004 | 0.05 | -0.023 | -0.111 | -0.006 | -0.015 | 0.061 | -0.164 | 0.036 | -0.019 | 0.306 (active) | -0.012 | -0.04 | 0.015 | 0.019 | 0.014 | -0.011 | 0.034
AKAP8L (UniProt Q9ULX6) | 0.017 | -0.018 | 0.053 | -0.05 | 0.038 | 0.033 | 0 | -0.153 | 0.016 | 0.011 | -0.267 (active) | 0.022 | -0.062 | 0.016 | 0.037 | -0.024 | -0.011 | 0.055 | 0.002 | 0.028
ANLN (UniProt Q9NQW6) | -0.007 | 0.004 | -0.02 | -0.037 | -0.02 | 0.024 | 0.052 | 0.01 | -0.038 | 0.028 | -0.023 | 0.047 | -0.009 | -0.018 | 0.04 | -0.072 | -0.041 | 0.006 | -0.013 | 0.015
